Measurements as given in PubChem BioAssay AID1159580 (chemical genetic matrix, 2015).
In all, about 5,500 compounds went through this assay and about 2,000 (36%) were called active. About 18% were inconclusive and are not listed. No stated cut-off is given here; in the data, active means normalized growth mostly below about 0.91 (no sharp cut-off); inconclusive means no clear call, values can overlap the other calls; inactive means mostly above about 0.92. The list shows a part of the results.

Assay: chemical genetic growth profiling, strain panel (AID 1159580);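 further: tested at 20 µM; growth read once vehicle control cultures reached saturation at 30 °C; 1 = growth at the plate median or of vehicle wells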
Settings: growth OD
[1] = S. cerevisiae deletion strains, locus YAL013W, strain DEP1, stronger effect = lower value
[2] = S. cerevisiae deletion strains, locus YAL040C, strain CLN3, stronger effect = lower value
[3] = S. cerevisiae deletion strains, locus YCL061C, strain MRC1 (second series), stronger effect = lower value
[4] = S. cerevisiae deletion strains, locus YDR363W, strain ESC2, stronger effect = lower value
[5] = S. cerevisiae deletion strains, locus YER002W, strain NOP16, stronger effect = lower value
[6] = S. cerevisiae deletion strains, locus YNL153C, strain GIM3, stronger effect = lower value
[7] = S. cerevisiae deletion strains, locus YNL175C, strain NOP13, stronger effect = lower value
[8] = S. cerevisiae deletion strains, locus YNL197C, strain WHI3, stronger effect = lower value
[9] = S. cerevisiae deletion strains, locus YNL224C, strain SQS1, stronger effect = lower value
[10] = S. cerevisiae deletion strains, locus YOR083W, strain WHI5 (second series), stronger effect = lower value
[11] = S. cerevisiae deletion strains, locus YPL055C, strain LGE1, stronger effect = lower value
[12] = S. cerevisiae deletion strains, locus YPL241C, strain CIN2, stronger effect = lower value
[13] = S. cerevisiae deletion strains, locus YJR075W, strain HOC1, stronger effect = lower value
[14] = S. cerevisiae deletion strains, locus YMR307W, strain GAS1, stronger effect = lower value
[15] = S. cerevisiae deletion strains, locus YDR150W, strain NUM1, stronger effect = lower value
[16] = S. cerevisiae deletion strains, locus YGR078C, strain PAC10, stronger effect = lower value
[17] = S. cerevisiae deletion strains, locus YNL322C, strain KRE1, stronger effect = lower value
[18] = S. cerevisiae deletion strains, locus YHR030C, strain SLT2, stronger effect = lower value

Measured: normalized growth

N#Cc1c(-c2ccccc2)no[n+]1[O-]
active: [2] 0.674 | [5] 0.85 | [6] 0.515 | [7] 0.774 | [10] 0.253
inactive: [1] 0.942 | [3] 0.995 | [4] 1 | [8] 0.902 | [9] 0.926 | [11] 0.953 | [12] 1

Cc1ccc(O)c(N=Nc2ccccc2)n1
active: [3] 0.934 | [13] 0.855 | [10] 0.738 | [11] 0.425
inactive: [2] 0.96 | [4] 0.896 | [5] 1.03 | [14] 0.984 | [7] 0.985 | [8] 0.977 | [9] 0.993

NC1CCN(c2cccc(Cl)n2)CC1
inactive: [2] 1.01 | [3] 1 | [15] 1.01 | [4] 1.01 | [5] 0.991 | [16] 1.01 | [14] 1.02 | S. cerevisiae deletion strains, locus YNL128W, strain TEP1, stronger effect = lower value 1.01 | [7] 0.991 | [8] 1 | [9] 1.01 | [17] 0.984 | [10] 0.991 | [12] 1

CN1CCN(C(c2ccccc2)c2ccc(Cl)cc2)CC1 (stereo not drawn)
inactive: [18] 0.974 | S. cerevisiae deletion strains, locus YHR079C, strain IRE1, stronger effect = lower value 0.986 | S. cerevisiae deletion strains, locus YJL095W, strain BCK1, stronger effect = lower value 0.974 | S. cerevisiae deletion strains, locus YJR066W, strain TOR1, stronger effect = lower value 0.979 | S. cerevisiae deletion strains, locus YLR113W, strain HOG1, stronger effect = lower value 0.962 | S. cerevisiae deletion strains, locus YNL183C, strain NPR1, stronger effect = lower value 0.914 | S. cerevisiae deletion strains, locus YOR231W, strain MKK1, stronger effect = lower value 0.981 | S. cerevisiae deletion strains, locus YPL256C, strain CLN2, stronger effect = lower value 0.951

CC(C)(C)OC(=O)N1CCN(Cc2ccccc2)CC1
inactive: [1] 1 | S. cerevisiae deletion strains, locus YBR229C, strain ROT2, stronger effect = lower value 1 | S. cerevisiae deletion strains, locus YDL101C, strain DUN1, stronger effect = lower value 1.02 | [15] 1.03 | S. cerevisiae deletion strains, locus YEL061C, strain CIN8, stronger effect = lower value 0.98 | [16] 0.999 | S. cerevisiae deletion strains, locus YGR229C, strain SMI1, stronger effect = lower value 1.02 | [18] 1.08 | S. cerevisiae deletion strains, locus YHR087W, strain rtc3, stronger effect = lower value 0.991 | S. cerevisiae deletion strains, locus YJR043C, strain POL32, stronger effect = lower value 0.998 | [13] 1 | S. cerevisiae deletion strains, locus YKL190W, strain CNB1, stronger effect = lower value 1.01 | S. cerevisiae deletion strains, locus YLR039C, strain RIC1, stronger effect = lower value 0.967 | S. cerevisiae deletion strains, locus YLR058C, strain SHM2 (second series), stronger effect = lower value 0.986 | S. cerevisiae deletion strains, locus YLR085C, strain ARP6, stronger effect = lower value 0.997 | S. cerevisiae deletion strains, locus YLR262C, strain YPT6, stronger effect = lower value 1.04 | S. cerevisiae deletion strains, locus YML094W, strain GIM5, stronger effect = lower value 0.989 | S. cerevisiae deletion strains, locus YMR219W, strain ESC1, stronger effect = lower value 0.994 | S. cerevisiae deletion strains, locus YMR263W, strain SAP30, stronger effect = lower value 1.01 | [6] 1 | S. cerevisiae deletion strains, locus YNL298W, strain CLA4 (second series), stronger effect = lower value 1.01 | [17] 1 | S. cerevisiae deletion strains, locus YNR030W, strain Alg12, stronger effect = lower value 0.992 | S. cerevisiae deletion strains, locus YOL006C, strain TOP1, stronger effect = lower value 1.08 | [11] 1.03 | [12] 1.01 | S. cerevisiae deletion strains, locus YPR135W, strain CTF4, stronger effect = lower value 1.04 | S. cerevisiae strains, strain wild type, stronger effect = lower value 1.02
